Some test systems named below: NCI-H226 lung; NCI-H322M lung; HOP-62 NSCLC; NCI-H460 lung; HOP-92 NSCLC; NCI-H522 lung; A549/ATCC NSCLC; 786-0 renal; COLO 205 colon; DU-145 prostate.
Common to all, as to assay: NCI-60 one-dose screen, 48 h (100 = growth as untreated, 0 = no growth, -100 = all killed)
What all share (settings): 10 µM unless noted

About 83,000 compounds went through this panel and 20% of them were active in at least one assay; those are over-represented in the sample as a whole.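 Testing used 96-well plates and a 48-hour single-concentration exposure. Example: -40 means 40% of the starting cells died.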 A number with no mark means an inactive call. Calls of active or inactive are those of the source. Rule for the calls: active = growth percent below 10; inactive = the rest.

With `N#Cc1ccc(/C=N/NC(=O)c2[nH]c3ccc(Br)cc3c2-c2ccccc2)s1`, the growth in the test on NCI-H226 lung was 46.9%; in the test with NCI-H322M lung, 45.9%; in the test on HOP-62 NSCLC it was 26.9%; with NCI-H460 lung, 3.12% (active); in the test with HOP-92 NSCLC, 33.9%; in the test with NCI-H522 lung it was -22.7% (active). Moreover, the growth with A549/ATCC NSCLC was 22.4%; with 786-0 renal, 10.2%; in the test with COLO 205 colon it was -13.3% (active); with DU-145 prostate, 19.3%.
As for `C[C@@H]1CN(c2ccc3ncc(C#Cc4cncc(C(=O)Nc5ccc(CN6CCN(C)CC6)c(C(F)(F)F)c5)c4)n3n2)C[C@H](C)O1`, the growth in the test with NCI-H226 lung is -48.8% (active); with NCI-H322M lung, -19.4% (active); in the test with HOP-62 NSCLC, -30.1% (active); in the test with NCI-H460 lung it was -77.7% (active); with HOP-92 NSCLC, -44.4% (active); in the test with NCI-H522 lung, -78.8% (active). The growth is -82.5% (active) with A549/ATCC NSCLC, -74.8% (active) in the test with 786-0 renal, -76.8% (active) in the test with COLO 205 colon and -97.5% (active) in the test on DU-145 prostate.
With `COc1ccc(CNS(=O)(=O)/N=C2\NC(=O)NC2=C(Cl)Cl)cc1`, the growth in the test with NCI-H226 lung is 46.1%; in the test with NCI-H322M lung, 37.1%; with HOP-62 NSCLC, 46.9%; in the test on NCI-H460 lung, 19%; in the test on HOP-92 NSCLC, -2.17% (active); in the test with NCI-H522 lung, 2.05% (active). For the same compound, the growth in the test on A549/ATCC NSCLC was 25.7%; with 786-0 renal it was 28.8%; in the test on COLO 205 colon, 55.4%; with DU-145 prostate it was 27.9%.
Turning to `CC(=O)Oc1ccccc1C(=O)Nc1ccc(C(=O)/C=C/c2ccncc2)cc1`, the growth in the test on NCI-H226 lung is 92.5%; in the test with NCI-H322M lung it was 78.3%; with HOP-62 NSCLC it was 91.4%; in the test with NCI-H460 lung, 45.8%; in the test on HOP-92 NSCLC it was 66.1%; in the test on NCI-H522 lung, 71.8%. For the same compound, the growth was 56.5% with A549/ATCC NSCLC, 33.9% with 786-0 renal, 66% in the test on COLO 205 colon and 35.6% in the test with DU-145 prostate.
For `NS(=O)(=O)c1ccc(Nc2nc(Nc3ccccc3)nc(-n3nc(-c4ccccc4)cc3-c3ccccc3)n2)cc1`, the growth was 40.7% with NCI-H226 lung; 57.2% in the test on NCI-H322M lung; 63.7% in the test with HOP-62 NSCLC; 5.81% (active) with NCI-H460 lung; 26.8% in the test with HOP-92 NSCLC; 58.5% with NCI-H522 lung. Also, the growth with A549/ATCC NSCLC was 25.9%; with 786-0 renal, 20.1%; in the test on COLO 205 colon it was 9.92% (active); with DU-145 prostate, 32.3%.
For `COc1cc(/C=C/C(=O)c2ccc(F)cc2)ccc1Oc1nc(NCCO)nc(N2CCOCC2)n1`, the growth with NCI-H226 lung was 87.8%; with NCI-H322M lung, 97.4%; with HOP-62 NSCLC it was 102%; in the test on NCI-H460 lung it was 94.2%; in the test on HOP-92 NSCLC it was 94.2%; in the test with NCI-H522 lung, 64.9%. The growth was 101% with A549/ATCC NSCLC, 98.3% with 786-0 renal, 122% with COLO 205 colon and 98.4% with DU-145 prostate.
As to `Cc1c(Nc2nnc(SCC(=O)Nc3sc4c(c3C#N)CCCC4)s2)c(=O)n(-c2ccccc2)n1C`, the growth in the test with NCI-H226 lung was 104%; with NCI-H322M lung, 98.9%; in the test on HOP-62 NSCLC, 107%; in the test with NCI-H460 lung, 100%; in the test with HOP-92 NSCLC, 121%; with NCI-H522 lung, 97.5%. Besides, the growth in the test with A549/ATCC NSCLC was 106%; with 786-0 renal, 108%; in the test on COLO 205 colon, 118%; with DU-145 prostate it was 105%.
Regarding `CS(=O)(=O)c1ccc(-c2nc3ccccn3c2-c2nc3ccc([N+](=O)[O-])cc3[nH]2)cc1`, the growth is 92.2% with NCI-H226 lung; 92% with NCI-H322M lung; 105% in the test with HOP-62 NSCLC; 101% in the test with NCI-H460 lung; 93.7% in the test with HOP-92 NSCLC; 92.4% in the test on NCI-H522 lung. In addition, the growth with A549/ATCC NSCLC is 99.8%; in the test with 786-0 renal, 101%; in the test on COLO 205 colon, 103%; with DU-145 prostate it was 99.8%.
On to `CC(C)(C)Nc1nc2c(OCCc3ccccc3)cccn2c1-c1ccc(O)cc1`, for which the growth in the test on NCI-H226 lung is 63%; in the test on NCI-H322M lung it was 89.9%; with HOP-62 NSCLC it was 80.3%; in the test on NCI-H460 lung it was 45.8%; with HOP-92 NSCLC it was 28.3%; with NCI-H522 lung, 57.5%. Further, the growth with A549/ATCC NSCLC was 48.6%; in the test on 786-0 renal it was 73.3%; with COLO 205 colon, 85.6%; with DU-145 prostate, 97.3%.
In the case of `[Cl][Ru].c1ccc(-c2cccc(-c3ccccn3)n2)nc1.c1ccc(-c2ccnc3c2ccc2c(-c4ccccc4)ccnc23)cc1`, the growth in the test on NCI-H226 lung is 80.1%; in the test on NCI-H322M lung, 76.6%; in the test on HOP-62 NSCLC, 78.7%; in the test on NCI-H460 lung it was 54.8%; in the test on HOP-92 NSCLC, -12.5% (active); with NCI-H522 lung, 13.3%. The growth in the test on A549/ATCC NSCLC is 60.5%; in the test with 786-0 renal, 89.3%; in the test with COLO 205 colon it was -60% (active); in the test on DU-145 prostate, 32.6%.
Take `Nc1nc(N)c2c(n1)NC(c1ccc(C(F)(F)F)cc1)CC(c1ccc(Nc3nc(NCCO)nc(Nc4ccc(Cl)cc4)n3)cc1)=N2` (stereo not given): the growth in the test on NCI-H226 lung was -40.7% (active); in the test with NCI-H322M lung, -61% (active); with HOP-62 NSCLC, 71.7%; in the test on NCI-H460 lung it was -69% (active); in the test with HOP-92 NSCLC it was -65.6% (active); in the test with NCI-H522 lung, -80.1% (active). For the same compound, the growth in the test on A549/ATCC NSCLC was -66.2% (active); in the test on 786-0 renal it was -90.2% (active); in the test with COLO 205 colon, 5.02% (active); in the test on DU-145 prostate, -93.1% (active).
Take `C=CCn1c(SCC(=O)c2ccccc2)nnc1-c1c[nH]c2ccccc12`: the growth with NCI-H226 lung is 87.8%; in the test with NCI-H322M lung, 102%; in the test with HOP-62 NSCLC it was 92.5%; with NCI-H460 lung, 107%; with HOP-92 NSCLC, 81.3%; in the test with NCI-H522 lung, 97.8%. The growth in the test with A549/ATCC NSCLC was 100%; with 786-0 renal, 101%; in the test on COLO 205 colon, 122%; in the test on DU-145 prostate, 109%.
As for `CN(C)CCCNc1c2ccc(Cl)cc2nc2c1oc1ccccc12`, the growth in the test with NCI-H226 lung is 1.58% (active); with NCI-H322M lung, -9.39% (active); in the test on HOP-62 NSCLC, 46.9%; with NCI-H460 lung it was -3.28% (active); in the test on HOP-92 NSCLC it was -1.97% (active); in the test on NCI-H522 lung, 2.37% (active). The growth in the test on A549/ATCC NSCLC is -40.4% (active); with 786-0 renal, 2.06% (active); with COLO 205 colon it was 1.47% (active); in the test with DU-145 prostate, 4% (active).

For the origin of these results see PubChem BioAssay (NCI).
